The structures appear in SMILES notation. Out of some 95,000 compounds screened, about 460 (0.48%) were called active. The sample holds actives, similar compounds and a random draw of the others, so the mix is not that of the screen.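 How the source made its calls: active means inhibition above the batch mean plus 3 SD, with images confirmed as a hit by eye (cut at about 37% in these data); inconclusive means inhibition above that limit but hit not confirmed in images; inactive means inhibition not above that limit.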

One may read the inhibition as the relative decrease from the control value, in per cent.

This experiment is described as follows: blockers of endothelial VCAM-1 upregulation by TNFa – imaging, HUVEC, TNFa stimulus, immunofluorescence, primary screen (AID 802).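 Further: 0% = TNF-stimulated DMSO wells and 100% = unstimulated control wells.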 Particulars: HUVEC TNFa-induced VCAM-1 immunofluorescence, high-content imaging; at 2 µM; hits give high values.
In the case of `Cc1cc(C)cc(OCC(=O)Nc2nc3ccc([N+](=O)[O-])cc3s2)c1`, the inhibition was 21.3% (inactive). In the case of `CCOC(=O)N1CCN(C(=O)COc2ccc(Br)cc2)CC1`, the inhibition was -1.9% (inactive).

As for `COc1cc(C(=O)N2CCN(C/C=C/c3ccccc3)CC2)cc(OC)c1C`, the inhibition is -10.4% (inactive). As to `Cc1cc(=O)oc2cc(OCC3CC(c4ccccc4Cl)=NO3)ccc12` (stereo not drawn), the inhibition is 59.7% (active). The value for `O=S(=O)(Cc1cc(Sc2ccccc2)nc(-c2ccccc2)n1)c1ccccc1` was -28.4% (inactive); that for `CCOC(=O)c1c(N=CN(C)C)c(C#N)c2n1CCCC2` was 8.7% (inactive).

As for `CCc1ccc(/C=N/NC(=O)c2ccc(OC3CCCC3)cc2)s1`, the inhibition was -3.5% (inactive).

With `O=C(NC(Nc1nc2ccc([N+](=O)[O-])cc2s1)(C(F)(F)F)C(F)(F)F)c1ccccc1`, the inhibition was 88.1% (active). Consider `Cc1cccc(C)c1NC1=NC(=S)N(c2ccc(N(C)C)cc2)C1(C)C`, for which the inhibition is -2.5% (inactive). On to `O=C(/C=C/c1ccco1)Nc1ccc(Oc2ccccc2)cc1`, for which the inhibition was 6.5% (inactive). As for `O=C(Nc1ccccc1)c1nnsc1S(=O)(=O)c1ccc(Cl)cc1`, the inhibition was 59.3% (active). The value for `CC(=O)Nc1ccccc1OC(=O)N1CCOCC1` was -16.3% (inactive); that for `COc1cccc(-c2nnc(SCCOc3ccc4c(C)cc(=O)oc4c3)o2)c1` was 0.7% (inactive); that for `Cc1ccc(-n2ncc3c(Nc4cccc(C(=O)O)c4)ncnc32)cc1` was -17% (inactive). Consider `COC(=O)C1C(=O)c2c([nH]c(C(=O)OCCSC)c2C)CC1C` (stereo not drawn), for which the inhibition was 1.9% (inactive).

With `O=C(OC1CCCCC1=O)c1cccc(S(=O)(=O)NCc2ccccc2)c1` (stereo not drawn), the inhibition is -3.3% (inactive). For the compound `CC(C)(C)c1cc2cccnc2n1Cc1ccccc1`, the inhibition was 9.9% (inactive).

With `O=C(Nc1ccccc1)c1ccc2c(c1)OCO2`, the inhibition was -10.7% (inactive). In the case of `Cc1ccc(-n2nc3ccc(NC(=O)/C=C/c4ccco4)cc3n2)cc1C`, the inhibition was 46.8% (active). For the compound `Nc1cc(=O)nc(SCc2ccccc2)n1Cc1ccco1`, the inhibition was 95% (active).

For the compound `COCCNS(=O)(=O)c1cc(Br)ccc1OC`, the inhibition was -35.9% (inactive).

As to `CN(C)c1ccnc(Oc2ccc(F)cc2)c1C#N`, the inhibition was -15.3% (inactive). Regarding `CS(=O)(=O)c1sc2nc(-c3ccccc3)cc(-c3ccccc3)c2c1N`, the inhibition is -20.3% (inactive). Regarding `O=C(Nc1ccn(Cc2ccccc2F)n1)c1ccc(COc2ccc(Cl)cc2Cl)o1`, the inhibition is 4.3% (inactive).

As for `CC1(C)CC(CC(=O)O)C(=O)O1` (stereo not drawn), the inhibition was 20.1% (inactive). As to `O=C(CS(=O)(=O)c1cn(Cc2cccc(F)c2)c2ccccc12)N1CCCCC1`, the inhibition is 50.1% (active). Regarding `COC(=O)C1=C(Nc2ccc(OC)cc2)C=C(C)C(C(=O)OC)C1c1ccc(C)cc1` (stereo not drawn), the inhibition was -3.9% (inactive). `COc1ccc(CN(C(=O)CSc2nnc(-c3ccc(OC)c(OC)c3)o2)c2ccc(F)cc2)cc1`: the inhibition was 17.6% (inactive). As for `O=C(NC1(C(F)(F)F)NC(=O)N(Cc2cccnc2)C1=O)c1ccccc1Cl` (stereo not drawn), the inhibition was 8.4% (inactive). With `COc1ccc(C(F)(F)F)cc1N/C=C\c1nnnn1-c1ccc(C)cc1`, the inhibition was 16.2% (inactive).

On to `COc1ccc(C(C(=O)NCc2ccccc2)N(Cc2cccs2)C(=O)c2cnccn2)cc1` (stereo not drawn), for which the inhibition was 2.9% (inactive). `Cc1cc(Oc2ccccc2)nc(N2CCOCC2)n1`: the inhibition was 0.8% (inactive). Consider `Cc1cc(C(F)F)n2nc(C(=O)Nc3ccc(S(=O)(=O)NC45CC6CC(CC(C6)C4)C5)cc3)nc2n1`, for which the inhibition is 5.2% (inactive). Take `CCCNC(=O)NCc1ccc(N2CCCC2=O)cc1`: the inhibition is 3.5% (inactive). Regarding `Cc1ccc2c(c1)-c1c(ssc1=S)C(C)(C)N2C(=O)CN1C(=O)c2ccccc2C1=O`, the inhibition was -19.4% (inactive).

As to `CCC(=O)Nc1cccc(NC(=O)c2cccnc2)c1`, the inhibition is 7.8% (inactive). For `CCOC(=O)Cc1csc(NC(=O)CSc2nnc(-c3cccnc3)n2Cc2ccco2)n1`, the inhibition is 15.6% (inactive).

In the case of `Cc1ccccc1CS(=O)(=O)CC1(O)CCN(C(=O)c2cccc(C(F)(F)F)c2)CC1`, the inhibition was -2% (inactive). As for `CC(C)(C)OC(=O)c1c(N)n(CCCN2CCCC2=O)c2nc3ccccc3nc12`, the inhibition was -22.1% (inactive). `Cc1cc(C)c2cc(CN(Cc3nnnn3Cc3ccc(F)cc3)C3CCCC3)c(=O)[nH]c2c1`: the inhibition was 1.5% (inactive). For `O=C(Nc1cc(-c2nn(CC(=O)N3CCCCC3)c(=O)c3ccccc23)ccc1N1CCOCC1)c1ccc(Cl)cc1`, the inhibition was 12.6% (inactive).

On to `COc1cc2cc(CN(CCN3CCCC3)C(=O)Nc3ccccc3Cl)c(=O)[nH]c2cc1OC`, for which the inhibition is 28.3% (inactive). As to `CCOC(=O)c1ccc(NC(=O)CS(=O)(=O)c2cn(CC)c3ccccc23)cc1`, the inhibition was 7% (inactive).

As to `CC(C)c1nc(N2CCOCC2)c(C#N)c2c1COC(C)(C)C2`, the inhibition was -40.7% (inactive). Take `Cc1ccc(SCC(=O)c2cc(C)c(OC(=S)N(C)C)c(C)c2)cc1`: the inhibition is 8.8% (inactive). Consider `Cc1cccc(-n2cnc(C(=O)Nc3cccnc3)c2)n1`, for which the inhibition is -5.1% (inactive). `COc1ccc(C(=O)NN(C)c2nc(-c3ccccc3)cc(C)c2S(C)(=O)=O)cc1`: the inhibition was 16.7% (inactive).

In the case of `CCOC(=O)N1CCN(C(=O)CSc2ccc(Cl)cc2)CC1`, the inhibition is -18.1% (inactive).

Consider `COc1ccc(-c2nnc(SCC(=O)NC3CCCCC3)o2)cc1OC`, for which the inhibition was 87.2% (active). As for `O=S(=O)(c1cccc(S(=O)(=O)N2CCC(n3nnc4ccccc43)CC2)c1)N1CCCCC1`, the figure is -12.3% (inactive); as for `CC(C)=CC(=O)Nc1nnc(-c2ccc(F)cc2)s1`, 6.5% (inactive).

Consider `CCOc1ccc(-n2c(N)c(C(=O)NCC3CCCO3)sc2=S)cc1` (stereo not drawn), for which the inhibition was -3.3% (inactive). Turning to `CCCNC(=S)NC1CC2CCCC(C1)N2CC(C)C` (stereo not drawn), the inhibition is 5.3% (inactive). `Cn1c2c(c(=O)n(C)c1=O)[C@@H]1c3c(ccc4ccccc34)OC[C@@H]1CO2`: the inhibition was -9% (inactive). As for `O=C(Nc1ccccc1)c1ccccc1NC(=O)C(F)(F)F`, the figure is -10.4% (inactive); as for `c1ccc(-n2nnnc2NC2CCCCCC2)cc1`, -15.1% (inactive). For `COc1ccc(-c2c(C(C)=O)c(C)nc3sc4c(=O)n(-c5ccc(C)cc5)nnc4c23)cc1`, the inhibition is 12% (inactive). As to `Cc1cccc2c(=O)n3c(nc12)CCCCC3`, the inhibition was 13.3% (inactive). As to `CN(CC#CCC(c1ccccc1)c1ccccc1)C(C)(C)C`, the inhibition was 5.2% (inactive). As for `Cc1cccc(N=C2NC(=O)CS2)c1C`, the figure is 97.1% (active). Consider `COc1ccc(CCNC(=O)CSc2nnc(-c3cccc(F)c3)o2)cc1OC`, for which the inhibition is 11.2% (inactive). Regarding `O=C(Nc1ncc2c(n1)CC(c1ccco1)CC2=O)c1ccc(Cl)cc1` (stereo not drawn), the inhibition was 91.4% (active). The value for `Cc1nnc(NC(=O)CSc2nc(C3CCCCC3)nc3ccccc23)s1` was -0.5% (inactive). The value for `COc1cccc(NC(=O)Cc2ccc(C)cc2)c1` was 3.7% (inactive).

As to `O=c1[nH]c(CSc2ncc(-c3ccc(F)cc3)n2Cc2ccco2)nc2ccccc12`, the inhibition was -0.9% (inactive).

`O=[N+]([O-])c1ccc(NCCCN2CCOCC2)c(Cl)c1`: the inhibition was -2.6% (inactive). Consider `Cn1c(NN)nc2sc3c(c2c1=O)CCC3`, for which the inhibition was 27.5% (inactive). As to `CC(=O)c1cccc(NC(=O)C2CCCN2S(=O)(=O)c2cccc3nsnc23)c1` (stereo not drawn), the inhibition is -0.5% (inactive).

As for `O=C(Nc1ccccc1)c1ccc2nsnc2c1`, the inhibition was -11.1% (inactive). As for `Cc1ccc(C2C(C#N)C(C#N)N3CCCN23)cc1` (stereo not drawn), the figure is -8% (inactive). As to `CC1(C)Cc2c(C#N)c(SCc3nc4ccccc4[nH]3)nc(N3CCOCC3)c2CO1`, the inhibition is 7.1% (inactive). The value for `CCC1(CC)NC(=O)N(CC(=O)OCC(=O)Nc2ccc(C(F)(F)F)cc2)C1=O` was 9.5% (inactive). With `NS(=O)(=O)c1cccnc1Nc1cccc(Cl)c1`, the inhibition was -4.5% (inactive). With `O=C(CSCc1ccccc1Cl)NNC(=O)c1ccccc1`, the inhibition is 2.9% (inactive). As to `CCN(CC)CCN1C(=O)C(=O)/C(=C(/O)c2cnn(-c3ccccc3)c2C)C1c1cccs1` (stereo not drawn), the inhibition was -0.9% (inactive). With `O=C(Cn1cnc2ccccc2c1=O)NCC1COc2ccccc2O1` (stereo not drawn), the inhibition is 0.5% (inactive). Take `CC(C)C(=O)N1CCN(c2nc(-c3ccccc3)c3c(c2C#N)CC(C)(C)OC3)CC1`: the inhibition was 36.7% (active). As for `CC(=O)Nc1ccc(N2C(=O)CCC2=O)cc1C`, the figure is 8.8% (inactive); as for `Cc1cc2cc3c(cc2nc1SCC(=O)Nc1c(C)cccc1C)CCC3`, 6% (inactive); as for `Cc1ccc(-c2nc3ccccc3[nH]2)cc1N`, 4.2% (inactive). Consider `Cc1cc(C(=O)CSc2nc(N)cc(=O)[nH]2)c(C)n1CCc1ccc(Cl)cc1`, for which the inhibition was 16.5% (inactive). The value for `Cc1ccc(F)cc1NC(=O)c1ccc2c(c1)OCO2` was 96.8% (active); that for `O=C(c1ccc(Cl)cc1)c1cnc(Nc2ccccc2)s1` was 4.4% (inactive).

For the compound `Cc1ccc(C)c(N2C(=O)CS/C2=N\NC(=O)c2ccccc2Cl)c1`, the inhibition was 10.4% (inactive).

For `C/C(=C\C(=O)c1ccccc1)Nc1cccc(O)c1`, the inhibition was -2.3% (inactive). The value for `C=CCn1c(N)c(S(=O)(=O)c2cccs2)c2nc3ccccc3nc21` was -6.6% (inactive); that for `COCCn1c(SCc2nnc(-c3ccc(OC)c(OC)c3)o2)nc2sc3c(c2c1=O)CCC3` was -4.9% (inactive). In the case of `Cc1ccc(C2(C(F)(F)F)N=C3Sc4cc(C)cc(C)c4N3C(=O)N2)cc1` (stereo not drawn), the inhibition is 7.1% (inactive).

Consider `CCn1c(SCC(=O)Nc2ccc(S(=O)(=O)Nc3onc(C)c3C)cc2)nnc1-c1ccccc1`, for which the inhibition is 6.4% (inactive). The value for `CC(C)NC(=O)CSc1nnc(COc2ccccc2Cl)o1` was 6.7% (inactive). `CCN(CC)S(=O)(=O)c1ccc2c3c(cccc13)C(=O)S2`: the inhibition is 8.1% (inactive).

For `CCN(CC)CCn1c(=S)[nH]c2ncccc2c1=O`, the inhibition is 11% (inactive). The value for `COC(=O)c1cc(OC)c(OC)cc1NC(=O)CSc1ccc(C)cc1` was -25% (inactive). Take `O=C(c1ccccc1)C(Cn1cncn1)C(Sc1ccccc1)c1ccccc1` (stereo not drawn): the inhibition was 0.1% (inactive). Regarding `CCC(=O)Nc1ccc2nc(C)n(Cc3ccccc3Cl)c(=O)c2c1`, the inhibition is -5.1% (inactive).

As for `CSc1nc(N(C)NC(=O)c2cccc(C)c2)c2ccccc2n1`, the inhibition is 83.3% (active). In the case of `COc1cc(CC(=O)NCc2cccs2)cc(OC)c1OC`, the inhibition was 4.1% (inactive).

Turning to `CCOC(=O)C1(S(=O)(=O)c2ccccc2)CCN(Cc2ccccc2)CC1`, the inhibition is -5.9% (inactive).

The values are drawn from PubChem BioAssay AID802 (Columbia University Molecular Screening Center, 2007).
